Among the test systems are HCT-15 colon; HT29 colon; SNB-75 CNS; SNB-19 CNS; U251 CNS; PC-3 prostate; SK-MEL-5 melanoma; UACC-62 melanoma; LOX IMVI melanoma; SK-MEL-28 melanoma; EKVX NSCLC; SN12C renal; UO-31 renal; TK-10 renal; ACHN renal; CAKI-1 renal; CCRF-CEM leukemia; MOLT-4 leukemia; SK-MEL-2 melanoma; A498 renal.
Common to all, as to test: NCI-60 one-dose screen, 48 h (100 = growth as untreated, 0 = no growth, -100 = all killed)
Holding throughout (conditions): 10 µM unless noted

Each structure is given as a SMILES string. The panel holds about 83,000 compounds, 20% with a hit somewhere; the sample as a whole holds those more often.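 Note: values are percent growth. 100 is the growth of untreated cells, values between 100 and 0 indicate rising inhibition; between -100 and 0 indicates cell death.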 A number with no mark means an inactive call. The source made the active and inactive calls. The calls were made as follows: active = growth percent below 10; inactive = the rest.

Regarding `Cc1cc(C)c(N2C(=O)CC(Nc3ccc(Cl)cc3Cl)C2=O)c(C)c1` (centres undefined), the growth is 102% with HCT-15 colon; 107% in the assay on HT29 colon; 93% in the assay on SNB-75 CNS; 98.5% in the assay on SNB-19 CNS; 104% in the assay with U251 CNS; 94.8% in the assay on PC-3 prostate. Besides, the growth with SK-MEL-5 melanoma was 103%; in the assay with UACC-62 melanoma, 91.4%; in the assay on LOX IMVI melanoma it was 96%; in the assay with SK-MEL-28 melanoma, 102%; with EKVX NSCLC, 102%; with SN12C renal, 98.2%. The growth with UO-31 renal is 85.9%; in the assay with TK-10 renal, 109%; in the assay on ACHN renal, 103%; with CAKI-1 renal, 87.6%; with CCRF-CEM leukemia, 105%; in the assay with MOLT-4 leukemia, 103%.
For `NS(=O)(=O)c1ccc(Nc2nc(N/N=C/CCc3ccccc3)nc(Nc3ccccc3)n2)cc1`, the growth with HCT-15 colon is 105%; in the assay on HT29 colon it was 107%; with SNB-75 CNS it was 112%; in the assay on SNB-19 CNS it was 104%; in the assay with U251 CNS, 104%; in the assay with PC-3 prostate it was 104%. The growth in the assay on SK-MEL-5 melanoma is 99.7%; with UACC-62 melanoma, 95.8%; with LOX IMVI melanoma, 95.4%; in the assay with SK-MEL-2 melanoma, 105%; with EKVX NSCLC it was 97.8%; with SN12C renal it was 105%. For the same molecule, the growth in the assay on UO-31 renal was 84%; in the assay on TK-10 renal, 105%; in the assay with ACHN renal, 101%; in the assay with CAKI-1 renal, 96.9%; in the assay with A498 renal, 86.4%; with CCRF-CEM leukemia it was 93.6%. Besides, in the assay with MOLT-4 leukemia, the growth is 101%.
For `Nc1nc(-c2cccc([N+](=O)[O-])c2)c(N=Nc2ccc(Br)cc2)s1`, the growth in the assay with HCT-15 colon was 0.133% (active); with HT29 colon it was 30.1%; in the assay on SNB-75 CNS, -27.9% (active); in the assay with SNB-19 CNS, 29.9%; in the assay on U251 CNS, -89.3% (active); with PC-3 prostate, 2.83% (active). For the same molecule, the growth in the assay with SK-MEL-5 melanoma was -38.5% (active); in the assay with UACC-62 melanoma, -37.8% (active); with LOX IMVI melanoma, -84% (active); in the assay on SK-MEL-28 melanoma, 4.69% (active); in the assay on EKVX NSCLC it was 8.7% (active); in the assay with SN12C renal, -26.8% (active). Also, the growth in the assay with UO-31 renal is -80.3% (active); in the assay on TK-10 renal, -96.2% (active); in the assay with ACHN renal, -96.7% (active); in the assay with CAKI-1 renal, -87.9% (active); in the assay with CCRF-CEM leukemia, 31.9%; in the assay with MOLT-4 leukemia it was 29.5%.
Take `CCO/C=N/C1=C(C#N)C(c2ccc(OC)cc2)c2sc3c(CC)cccc3c2O1` (centres undefined): the growth in the assay with HCT-15 colon was 22.4%; in the assay with HT29 colon, 13.1%; in the assay on SNB-75 CNS, -0.25% (active); with SNB-19 CNS it was 37.8%; in the assay with U251 CNS, 27.3%; with PC-3 prostate, 26.9%. For the same molecule, the growth in the assay with SK-MEL-5 melanoma is 17.6%; in the assay on UACC-62 melanoma, 27.6%; in the assay on LOX IMVI melanoma, 26%; in the assay on SK-MEL-2 melanoma, 41.4%; in the assay on EKVX NSCLC, 47.5%; in the assay on SN12C renal it was 43.6%. Further, the growth in the assay on UO-31 renal was 48.1%; in the assay with TK-10 renal, 69.3%; in the assay with ACHN renal, 46.8%; in the assay on CAKI-1 renal it was 50%; in the assay on A498 renal, 6.97% (active); with CCRF-CEM leukemia it was 22.4%. In addition, the growth with MOLT-4 leukemia is 26.8%.
With `CCOc1cccc(-c2nc3sccn3c2-c2ccnc(S(C)(=O)=O)n2)c1`, the growth with HCT-15 colon is 76.8%; in the assay on HT29 colon, 99.6%; with SNB-75 CNS it was 98.4%; with SNB-19 CNS, 91.8%; with U251 CNS it was 103%; in the assay with PC-3 prostate, 96.9%. Moreover, the growth in the assay on SK-MEL-5 melanoma was 99.3%; in the assay with UACC-62 melanoma it was 89.6%; in the assay on LOX IMVI melanoma, 78.6%; in the assay with SK-MEL-2 melanoma it was 108%; with EKVX NSCLC, 101%; in the assay with SN12C renal, 98.4%. Also, the growth is 97.1% in the assay on UO-31 renal; 119% with TK-10 renal; 87.6% with ACHN renal; 86.3% in the assay with CAKI-1 renal; 73.3% in the assay with A498 renal; 99.6% in the assay on CCRF-CEM leukemia. Moreover, the growth in the assay on MOLT-4 leukemia is 101%.
For the molecule `COc1cc(OC)cc(C(=O)Nc2cccc(C#Cc3cccc4[nH]nc(N)c34)c2)c1`, the growth in the assay on HCT-15 colon was 31.1%; in the assay on HT29 colon it was 7.34% (active); with SNB-75 CNS it was -18.6% (active); with SNB-19 CNS it was 57.2%; in the assay on U251 CNS, 22.5%; with PC-3 prostate it was 31.9%. The growth was -32.6% (active) in the assay with SK-MEL-5 melanoma; 23.1% with UACC-62 melanoma; 31.9% in the assay on LOX IMVI melanoma; -24.2% (active) with SK-MEL-2 melanoma; 61.1% in the assay on EKVX NSCLC; 30.4% in the assay with SN12C renal. Besides, the growth with UO-31 renal was 32.2%; with TK-10 renal, 54.3%; with ACHN renal it was 35.4%; in the assay on CAKI-1 renal, 24.5%; in the assay on A498 renal it was -19.2% (active); with CCRF-CEM leukemia, 13%.
Turning to `CN1CCN(Cc2ccc(NC(=O)c3cncc(C#Cc4cnc5ccc(N6CCN(C)CC6)nn45)c3)cc2C(F)(F)F)CC1`, the growth was -57% (active) with HCT-15 colon; -41.6% (active) in the assay with HT29 colon; -68.9% (active) with SNB-75 CNS; -29.3% (active) with SNB-19 CNS; -96.7% (active) in the assay on U251 CNS; -18.6% (active) with PC-3 prostate. Also, the growth is 90.5% with SK-MEL-5 melanoma; 92.2% with UACC-62 melanoma; -93.1% (active) in the assay with LOX IMVI melanoma; 56.4% with SK-MEL-2 melanoma; -84.9% (active) in the assay on EKVX NSCLC; 15.7% in the assay on SN12C renal. The growth in the assay with UO-31 renal is 20.1%; in the assay on TK-10 renal it was 59%; with ACHN renal, -98.1% (active); in the assay with CAKI-1 renal, -95.3% (active); with A498 renal, 43.7%; in the assay with CCRF-CEM leukemia it was -2.14% (active). The growth with MOLT-4 leukemia was -26.2% (active).
On to `O=C(CSc1nc2ccccc2c(=O)n1-c1ccccc1)Nc1ccc(-c2nc3ccc([N+](=O)[O-])cc3[nH]2)cc1`, for which the growth in the assay with HCT-15 colon was 61.3%; in the assay on HT29 colon, 79.3%; in the assay with SNB-75 CNS, 82.5%; with SNB-19 CNS, 81.8%; with U251 CNS it was 87.6%; with PC-3 prostate it was 69.7%. The growth with SK-MEL-5 melanoma was 91.4%; in the assay on UACC-62 melanoma, 51.9%; in the assay on LOX IMVI melanoma, 37.8%; with SK-MEL-2 melanoma, 89.5%; in the assay on EKVX NSCLC, 93.5%; with SN12C renal, 72.4%. The growth in the assay with UO-31 renal is 76.9%; in the assay with TK-10 renal, 127%; with ACHN renal, 88.2%; in the assay with CAKI-1 renal, 78.2%; with A498 renal it was 77.8%; in the assay on CCRF-CEM leukemia, 22.1%. The growth with MOLT-4 leukemia was 20.4%.

Source of the values: PubChem BioAssay (NCI).
